# Source: ChEMBL document CHEMBL1201862, “PubChem BioAssay data set” (2004)
# Screen size: about 400,000 compounds; about 2,100 (0.53%) were called active. About 14% were inconclusive and are not listed. The rule behind the calls is not given here. Many of the other results were omitted from the sample, so actives are more common in it than they were.
# Biological target: Ataxin-2 (Homo sapiens) (UniProt Q99700)
# Assay: qHTS for Inhibitors of ATXN expression.
# Format: functional
# Sequence of Ataxin-2 (Homo sapiens) (Q99700 whole entry): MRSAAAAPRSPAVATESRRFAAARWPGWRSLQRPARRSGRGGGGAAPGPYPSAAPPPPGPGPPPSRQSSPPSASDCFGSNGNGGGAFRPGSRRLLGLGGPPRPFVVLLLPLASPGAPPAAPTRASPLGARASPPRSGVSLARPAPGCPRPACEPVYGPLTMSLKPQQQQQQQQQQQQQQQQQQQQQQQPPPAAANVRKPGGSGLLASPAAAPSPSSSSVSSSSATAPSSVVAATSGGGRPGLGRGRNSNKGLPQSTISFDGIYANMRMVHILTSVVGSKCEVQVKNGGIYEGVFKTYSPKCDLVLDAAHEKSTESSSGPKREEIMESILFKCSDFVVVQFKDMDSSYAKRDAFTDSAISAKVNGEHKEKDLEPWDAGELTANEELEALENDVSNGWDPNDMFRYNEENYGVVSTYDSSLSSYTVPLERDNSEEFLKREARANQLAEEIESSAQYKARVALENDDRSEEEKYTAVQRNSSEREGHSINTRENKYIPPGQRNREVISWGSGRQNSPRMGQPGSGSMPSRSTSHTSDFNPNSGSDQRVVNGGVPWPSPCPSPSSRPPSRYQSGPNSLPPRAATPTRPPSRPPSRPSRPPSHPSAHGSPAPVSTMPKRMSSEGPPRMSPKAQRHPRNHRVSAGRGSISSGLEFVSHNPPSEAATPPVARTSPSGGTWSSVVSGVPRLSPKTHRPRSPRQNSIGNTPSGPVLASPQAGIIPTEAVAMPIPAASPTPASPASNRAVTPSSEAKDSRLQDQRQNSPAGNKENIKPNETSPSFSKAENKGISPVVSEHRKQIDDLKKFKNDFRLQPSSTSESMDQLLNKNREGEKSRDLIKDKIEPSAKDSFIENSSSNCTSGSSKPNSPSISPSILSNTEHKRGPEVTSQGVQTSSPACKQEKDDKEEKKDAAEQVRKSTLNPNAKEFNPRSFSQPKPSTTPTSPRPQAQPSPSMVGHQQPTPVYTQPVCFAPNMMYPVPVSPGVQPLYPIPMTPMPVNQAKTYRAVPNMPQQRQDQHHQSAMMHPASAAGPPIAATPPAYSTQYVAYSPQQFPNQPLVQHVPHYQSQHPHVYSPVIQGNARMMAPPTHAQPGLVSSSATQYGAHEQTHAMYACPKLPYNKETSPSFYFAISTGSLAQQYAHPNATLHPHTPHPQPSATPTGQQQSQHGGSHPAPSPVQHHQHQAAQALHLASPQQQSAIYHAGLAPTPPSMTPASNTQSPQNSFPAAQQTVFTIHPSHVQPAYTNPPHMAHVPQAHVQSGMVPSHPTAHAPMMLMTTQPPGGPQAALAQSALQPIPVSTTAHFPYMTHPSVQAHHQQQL
row,Compound,Potency
1,CC(=O)c1cn(-c2ccc(Cl)cc2)c(=O)n(Cc2ccc(F)cc2)c1=O,inactive
2,CCOc1cc(/C=C2\COc3ccccc3C2=O)cc(Br)c1OCC(=O)N(C)C,28.2 µM (active)
3,COCCNc1nc(NCc2ccc(C(C)C)cc2)c2sccc2n1,35.5 µM (active)
4,CCN(CC)C(=O)[C@H]1CC(CC(=O)NCC23C[C@H]4C[C@@H](C2)C[C@@H](C3)C4)C(=O)N2CCc3c([nH]c4ccccc34)[C@]12C (stereo partly drawn),39.8 µM (active)
5,CCOC(=O)c1[nH]c2ccc(Cl)cc2c1NC(=O)/C=C/c1ccc2c(c1)OCO2,44.7 µM (active)
6,CCN(CC)CCCN(Cc1cc2cc3c(cc2nc1O)OCO3)C(S)=Nc1ccc(OC)cc1,inactive
7,COc1ccccc1NC(=O)/C=C/C(N)=O,39.8 µM (active)
8,Cn1c(SCC(=O)NCC2CCCO2)ncc(C(=O)Nc2ccc(Cl)cc2)c1=O (stereo not drawn),35.5 µM (active)
9,COc1cccc(C(=O)Nc2nnc(-c3ccc(Cl)cc3)o2)c1,35.5 µM (active)
10,CCOc1ccc(NC(=O)COC(=O)CNC(=O)c2ccc(-c3ccccc3)cc2)cc1,inactive
11,CC1=C(C(=O)N2CCCCCC2)CC(CC(=O)NCCCCc2ccccc2)C(=O)N1Cc1ccccc1 (stereo not drawn),35.5 µM (active)
12,O=C1NC[C@@H](Cc2cccc3ccccc23)N(CCc2cc(C(F)(F)F)cc(C(F)(F)F)c2)C1=O,31.6 µM (active)
13,COc1ccc([C@H]2C[C@@H](O)[C@H](n3cc(COC(=O)c4ccccc4)nn3)CN2CC2CCCCC2)cc1,28.2 µM (active)
14,O=C(NCCO)Nc1ccc2nsnc2c1,inactive
15,O=C(N/N=C/c1ccc(-c2ccc([N+](=O)[O-])cc2)o1)C(O)c1ccccc1 (stereo not drawn),inactive
16,CCCn1nc(NC(C)=O)c2cc3cccc(C)c3nc21,inactive
17,Cc1cc(C)n(-c2ccc(C(=O)N3CCC(CO)(Cc4ccccc4)CC3)cc2)n1,inactive
18,Cc1nn2c(-c3ccc(F)cc3)ccnc2c1Cl,inactive
19,COC(=O)c1ccc(S(=O)(=O)NCc2ccco2)o1,inactive
20,CC1Cc2ccccc2N1CC(=O)NC(=O)NC1CCCC1 (stereo not drawn),inactive
21,O=c1c2ccccc2c(-c2ccc(F)cc2)nn1-c1ccc(C(F)(F)F)cc1,inactive

row,Compound,Potency
1,O=C(c1cnn(C(=O)c2ccco2)c1)c1ccccc1O,inactive
2,Cc1nn2c(NC(C)C)c3c(nc2c1-c1ccccc1)CCC3,inactive
3,COc1ccc(Br)cc1CN(C)CC(=O)NCc1ccc(F)cc1,inactive
4,Cc1cc(C)n(-c2nnc(Cl)c3ccccc23)n1,39.8 µM (active)
5,O=C(COC(=O)c1ccc2ccccc2c1)NCCCc1ccccc1,inactive
6,CN(C(=O)COC(=O)c1ccc([N+](=O)[O-])cc1N)c1ccccc1,inactive
7,COCCN(C(=O)CCl)C(C(=O)NC1CCCCC1)c1ccccc1C (stereo not drawn),25.1 µM (active)
8,CCN(CC)CCCNc1cc(C)c(C#N)c2nc3ccccc3n12,inactive
9,CCN(C(=O)c1cc2c(=O)n3ccccc3nc2n1C)C1CCCCC1,inactive
10,Cc1c(O)ccc2c(CN(C)Cc3ccccc3)cc(=O)oc12,inactive
11,C=C1C(=O)c2sccc2C(c2ccc(OC)c(OC)c2)C1COC(C)=O (stereo not drawn),5.97 µM (active)
12,CCCCCCN1C[C@H](n2cc(COC(=O)c3ccccc3)nn2)[C@@H](O)C[C@@H]1c1ccc(Cl)cc1,31.6 µM (active)
13,O=C(CSc1nnc(NC(=O)c2ccco2)s1)NCc1ccc2c(c1)OCO2,inactive
14,Cc1ccc(-n2cc(CNCCCN3CCCC3=O)c(-c3ccc(F)cc3)n2)cc1,25.1 µM (active)
15,COc1ccccc1CCNC(=O)Cc1c(C)c2ccc(O)cc2oc1=O,inactive
16,C[C@@H]1CN([C@@H](C)CO)C(=O)CCCn2nncc2CO[C@H]1CN(C)Cc1ccc(-c2ccccc2)cc1,28.2 µM (active)
17,O=C(CCc1ccccc1)NC(c1cccs1)c1cc(Cl)c2cccnc2c1O (stereo not drawn),inactive
18,N#Cc1c(C(F)(F)F)cc(-c2cccs2)nc1N1CCCCC1,inactive
19,CCN(CC)C(=O)COC(=O)c1cc(-c2ccco2)nc2ccccc12,inactive
20,COc1ccccc1/C=C/C=C1\Oc2c(ccc(O)c2CN(C)C)C1=O,inactive
21,COC(=O)C1=C(C)N(Cc2ccccc2)C(NCc2ccc(OC)cc2)=N[C@H]1c1cccc(F)c1,35.5 µM (active)

row,Compound,Potency
1,CCN(CC)c1ccc2cc(C(=O)c3cccs3)c(=O)oc2c1,inactive
2,Cn1nc(C(=O)Nc2ccc(Br)cc2)cc1C(=O)Nc1ccc(Br)cc1,inactive
3,COc1ccc(C(C)=O)cc1CSc1nc2ccccc2c(=O)n1-c1ccccc1,35.5 µM (active)
4,Sc1nc(-c2ccccc2)cn1/N=C/c1ccccc1Br,inactive
5,CCCCCc1cc(=O)oc2c(C(CCN3CCCC(C)C3)c3ccc(N(C)C)cc3)c(OC)cc(OC)c12 (stereo not drawn),22.4 µM (active)
6,O=C(Cc1cc(=O)oc2cc(O)ccc12)NCC1CCC(C(=O)O)CC1 (stereo not drawn),inactive
7,Cc1cc2c(cc1C)NC(CC(=O)Nc1ccccc1)C(=O)N2 (stereo not drawn),inactive
8,CCOc1cc(/C=N/NC(=O)c2ccc3c(c2)OCCO3)cc(Br)c1O,inactive
9,COc1cccc(NC(=O)CN2C(=O)c3cccc4cccc2c34)c1,inactive
10,O=C1c2ccccc2C(Nc2ccc(Cl)cn2)N1c1cccnc1 (stereo not drawn),inactive
11,Brc1ccc(C2=CC(c3ccco3)n3nnnc3N2)cc1 (stereo not drawn),inactive
12,COCCN(CC(=O)NC1CCCCC1)C(=O)/C=C/C(=O)c1ccc(OC)cc1O,23.8 µM (active)
13,CCOc1ccccc1CNS(=O)(=O)c1c[nH]cn1,inactive
14,Cc1ccc(-n2c3nc(=O)n(C)c(=O)c-3cc3ccccc32)cc1,inactive
15,C#CCOc1ccc(C2C(C#N)=C(N)Oc3cc(O)ccc32)cc1 (stereo not drawn),inactive
16,COc1cc([C@@H]2c3cc4c(cc3[C@@H](O)[C@H]3COC(=O)[C@H]23)OCO4)cc(OC)c1O[Si](C)(C)C(C)(C)C,39.8 µM (active)
17,N#CC1=C(N)Oc2ccc3ccccc3c2C1c1cccnc1 (stereo not drawn),12.6 µM (active)
18,CN(C)S(=O)(=O)Oc1ccsc1C(=O)Nc1ccc(Br)cc1,inactive
19,CCc1nc2ccc(C(=O)NCc3ccccc3OC)cn2c1N(C)Cc1ccc(OC)cc1,17.8 µM (active)
20,COc1ccc(-c2cc(C(=O)NN)[nH]n2)cc1OC,inactive
21,COc1cc(C(=O)N2C(=O)c3cccc(N)c3C2=O)cc(OC)c1OC,inactive
